Laboratory results from PubChem BioAssay.
For some of these results: Potency and affinity values are given separately. Calls of active or inactive are those of the source.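 Rule for the calls, unless noted: active = primary screen activator hit with a dose response curve and TRPC4 channel activation at any tested dose; inactive = no activation, no dose response, or not a primary hit.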

Tests used:
[1] = test system: TRPC4 beta (transient receptor potential cation channel C4), mouse; experiment: activators of mouse TRPC4 channel, confirmation, cell-based, Fluo4 calcium, HEK293 TRPC4beta/mu-opioid, duplicates, 10 µM (AID 2426;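 active = fluorescence ratio normalized to control raised more than 50% in primary screen plus both repeat runs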); settings: Fluo4 calcium fluorescence, at 10 µM; hits give high values
[2] = test system: transient receptor potential cation channel C4 beta (TRPC4), mouse; experiment: activators of mouse TRPC4 channel, confirmation, cell-based, second round, Fluo4, HEK293 TRPC4beta/mu-opioid, 1 µM (AID 2461;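 active = primary screen active and over 50% activation in each of two duplicate runs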); settings: Fluo4 calcium fluorescence, at 1 µM; hits give high values
[3] = test system: TRPC4 (transient receptor potential cation channel C4 beta), mouse; experiment: positive allosteric modulators of mouse TRPC4, confirmation, cell-based, second round, Fluo-4, HEK293 TRPC4beta/mu-opioid, 1 µM (AID 2554;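 active = primary screen hit whose fluorescence ratio, in both repeats, exceeds the weak agonist control mean by 3 SD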); settings: DAMGO EC20, Fluo-4 calcium flux, at 1 µM; hits give high values
[4] = test system: TRPC4 beta (transient receptor potential cation channel C4), mouse; experiment: positive allosteric modulators of mouse TRPC4, confirmation, cell-based, Fluo-4, HEK293 TRPC4beta/mu-opioid (AID 2555;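 active = primary screen hit whose calcium fluorescence ratio, in both repeats, exceeds the weak agonist control mean by 3 SD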); settings: DAMGO EC20, Fluo-4 calcium flux, at 10 µM; hits give high values
[5] = target: Short transient receptor potential channel 4 (Mus musculus) (UniProt Q9QUQ5); experiment: inhibitors of mouse TRPC4 channel, confirmation, cell-based, Fluo4, HEK293 TRPC4beta/mu-opioid (AID 2636;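 active = calcium signal cut by more than 3 SD below the full-agonist control yet still positive, in both repeats and the earlier primary screen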); settings: DAMGO, Fluo4 calcium flux, at 10 µM; hits give high values
[6] = target: Short transient receptor potential channel 4 (Mus musculus) (UniProt Q9QUQ5); experiment: inhibitors of mouse TRPC4 channel, confirmation, cell-based, second round, Fluo4, HEK293 TRPC4beta/mu-opioid, 1 µM (AID 2637;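 active = calcium signal ratio cut to more than 3 SD under the fully stimulated control mean yet still positive, in both repeats and the primary screen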;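 for inhibition: percent of integrated ratio relative to wells lacking test compound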); settings: Fluo4 calcium flux, DAMGO, at 1 µM; hits give high values
[7] = target: Short transient receptor potential channel 4 (Mus musculus) (UniProt Q9QUQ5); experiment: mouse TRPC4 channel activators, dose response, cell-based, HEK293 TRPC4/mu-opioid, Fluo-4 calcium (AID 434937)
[8] = target: Short transient receptor potential channel 4 (Mus musculus) (UniProt Q9QUQ5); experiment: TRPC4 positive allosteric modulators, dose response, cell-based, HEK293 TRPC4/mu-opioid, Fluo-4 calcium, EC20 DAMGO (AID 434941;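 active = earlier screen potentiator hit that boosts the TRPC4 ion channel at some dose, with a dose response; inactive = no potentiation, no dose response, or not a prior hit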;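 note: calcium entry triggered by an EC20 dose of DAMGO at the co-expressed mu-opioid receptor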)
[9] = target: Short transient receptor potential channel 6 (Mus musculus) (UniProt Q61143); experiment: inhibition of mouse TRPC6 channel, confirmation, selectivity assay for TRPC4 inhibitor project, cell-based, HEK293, membrane potential dye, duplicate (AID 434948;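 active = active in primary screen and both duplicates, each dropping signal beyond three positive-control SD with fluorescence still positive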); settings: HEK293 TRPC6, membrane potential dye fluorescence, at 10 µM, stimulated with maximal-effect acetylcholine; hits give high values
[10] = target: Short transient receptor potential channel 6 (Mus musculus) (UniProt Q61143); experiment: activation of mouse TRPC6 channel, confirmation, selectivity assay for TRPC4 activator project, cell-based, HEK293, membrane potential dye, duplicate (AID 434950;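 active = membrane potential signal rise above negative control mean plus 3 SD in both duplicates, also active in the earlier TRPC4 screen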); settings: HEK293 TRPC6, membrane potential fluorescence, at 10 µM; hits give high values
[11] = target: Short transient receptor potential channel 6 (Mus musculus) (UniProt Q61143); experiment: TRPC6 potentiation by TRPC4 potentiator hits, confirmation, selectivity assay for TRPC4 potentiator project, HEK293 cells, membrane potential dye, duplicate (AID 434952;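 active = compound raising the membrane signal above positive-control mean plus 3 SD in both repeats, and a primary screen hit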); settings: HEK293 TRPC6, membrane potential dye fluorescence, at 10 µM, maximal acetylcholine added after compound; hits give high values
[12] = target: Short transient receptor potential channel 4 (Mus musculus) (UniProt Q9QUQ5); experiment: calcium flux activators in TRPC4/5HT1a cells, counter-screen for TRPC4 activator project, cell-based, second counter screen, HEK293 TRPC4/5HT1a, Fluo-4 (AID 434977;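 active = calcium signal rise above buffer-control mean plus 5 SD in both duplicates, and also a hit in the primary screen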); settings: Fluo-4 calcium flux, at 10 µM; hits give high values
[13] = calcium flux inhibitors in TRPC4/5HT1a cells, confirmation, counter-screen for TRPC4 inhibitor project, cell-based, second counter screen, HEK293 TRPC4/5HT1a, Fluo-4 (AID 434978;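 active = primary screen active whose calcium signal fell more than 3 SD beyond the full-serotonin control mean in both duplicate plates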); settings: Fluo-4 calcium flux, at 10 µM, serotonin added to trigger calcium flux; hits give high values
[14] = test system: TRPC4 (mouse), co-expressed with 5HT1a in HEK293; experiment: calcium flux potentiators in TRPC4/5HT1a cells, confirmation, counter-screen for TRPC4 potentiator project, cell-based, second counter screen, HEK293 TRPC4/5HT1a, Fluo-4 (AID 434979;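 active = signal rise over 3 SD above mean of control wells given weak agonist, in both repeats and first screen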); settings: Fluo-4 calcium flux, at 10 µM, serotonin added at its EC20 dose; hits give high values
[15] = calcium flux activation in mu-opioid HEK293 cells, confirmation, counter-screen for TRPC4 activator project, cell-based, HEK293 mu-opioid receptor line (AID 449723;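 active = hit in primary screen, with calcium signal over 5 SD above buffer well mean in both duplicates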;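 note: counter screen cells carry the mu-opioid receptor alone and lack TRPC4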); settings: Fluo-4 calcium fluorescence, at 10 µM; hits give high values
[16] = calcium flux enhancement in mu-opioid HEK293 cells, confirmation, counter-screen for TRPC4 allosteric potentiator project, cell-based, HEK293 mu-opioid receptor line (AID 449724;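 active = calcium signal rise more than 3 SD above the low-dose agonist control mean, in both duplicate plates and the primary screen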); settings: Fluo-4 calcium flux, at 10 µM, compound added before EC20 DAMGO stimulus; hits give high values

Measured: inhibition

Short transient receptor potential channel 6 (Mus musculus), sequence (Q61143 whole entry, looked up): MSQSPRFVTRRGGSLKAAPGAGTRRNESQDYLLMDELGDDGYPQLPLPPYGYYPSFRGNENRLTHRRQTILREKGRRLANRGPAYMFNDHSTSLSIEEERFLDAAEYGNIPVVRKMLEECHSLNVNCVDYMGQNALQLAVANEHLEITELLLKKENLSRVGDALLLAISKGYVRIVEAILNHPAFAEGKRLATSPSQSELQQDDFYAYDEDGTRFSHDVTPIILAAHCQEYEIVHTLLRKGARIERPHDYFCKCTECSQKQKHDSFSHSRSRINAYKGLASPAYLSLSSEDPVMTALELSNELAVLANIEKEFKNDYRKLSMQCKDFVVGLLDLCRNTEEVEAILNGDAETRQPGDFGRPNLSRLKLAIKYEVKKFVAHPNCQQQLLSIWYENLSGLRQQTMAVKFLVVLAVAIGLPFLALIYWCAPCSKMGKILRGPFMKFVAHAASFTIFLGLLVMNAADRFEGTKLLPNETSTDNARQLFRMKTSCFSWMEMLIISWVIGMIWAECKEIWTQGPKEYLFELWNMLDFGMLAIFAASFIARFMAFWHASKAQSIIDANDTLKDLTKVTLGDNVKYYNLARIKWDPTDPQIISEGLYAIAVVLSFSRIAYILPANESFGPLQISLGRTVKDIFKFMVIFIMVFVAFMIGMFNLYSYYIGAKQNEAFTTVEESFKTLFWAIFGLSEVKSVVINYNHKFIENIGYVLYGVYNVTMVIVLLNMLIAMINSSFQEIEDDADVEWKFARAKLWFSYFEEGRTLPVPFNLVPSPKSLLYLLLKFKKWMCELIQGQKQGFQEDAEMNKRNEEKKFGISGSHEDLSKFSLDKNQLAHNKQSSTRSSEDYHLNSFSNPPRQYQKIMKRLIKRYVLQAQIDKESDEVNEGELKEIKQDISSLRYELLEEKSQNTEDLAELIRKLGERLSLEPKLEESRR
Short transient receptor potential channel 4 (Mus musculus), sequence (Q9QUQ5 whole entry, looked up): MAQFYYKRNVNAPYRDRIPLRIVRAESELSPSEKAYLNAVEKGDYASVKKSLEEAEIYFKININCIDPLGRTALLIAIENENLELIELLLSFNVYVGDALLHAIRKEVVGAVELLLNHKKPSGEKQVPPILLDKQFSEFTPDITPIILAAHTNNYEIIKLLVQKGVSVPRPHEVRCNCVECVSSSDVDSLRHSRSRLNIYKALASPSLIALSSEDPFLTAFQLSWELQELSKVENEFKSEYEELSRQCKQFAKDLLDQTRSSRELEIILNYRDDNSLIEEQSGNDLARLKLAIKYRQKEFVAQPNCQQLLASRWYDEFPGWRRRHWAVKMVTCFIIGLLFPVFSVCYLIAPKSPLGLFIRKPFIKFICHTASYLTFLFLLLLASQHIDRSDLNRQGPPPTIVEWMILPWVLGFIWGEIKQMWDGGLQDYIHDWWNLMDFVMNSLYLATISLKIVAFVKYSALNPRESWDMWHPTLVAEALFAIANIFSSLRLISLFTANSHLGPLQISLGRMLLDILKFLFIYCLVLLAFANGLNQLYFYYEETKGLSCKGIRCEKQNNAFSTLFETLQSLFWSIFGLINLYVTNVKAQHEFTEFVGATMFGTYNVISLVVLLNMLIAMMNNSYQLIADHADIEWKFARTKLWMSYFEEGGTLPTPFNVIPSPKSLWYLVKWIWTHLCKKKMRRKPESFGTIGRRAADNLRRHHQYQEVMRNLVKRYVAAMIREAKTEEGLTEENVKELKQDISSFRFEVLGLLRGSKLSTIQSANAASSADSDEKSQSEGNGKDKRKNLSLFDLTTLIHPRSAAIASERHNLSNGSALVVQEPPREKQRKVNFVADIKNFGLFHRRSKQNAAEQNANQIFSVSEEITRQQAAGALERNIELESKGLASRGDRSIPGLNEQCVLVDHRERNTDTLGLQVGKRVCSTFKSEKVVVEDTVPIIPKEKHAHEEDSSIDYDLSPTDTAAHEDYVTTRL

O=C(O)c1ccc(NC(=S)NC(=O)c2ccc(-c3ccccc3)cc2)cc1
inactive: [1] | [2] | [3] | [4] | [6] | [7] | [8] | [9] | [10] | [11] | [12] | [14] | [15] | [16]
active: [5] 64% | [13] 43.1%

COc1cc(CNCCCN2CCOCC2)cc(Br)c1OCc1ccc(Cl)cc1
inactive: [1] | [2] | [3] | [4] | [5] | [6] | [7] | [8] | [10] | [11] | [12] | [14] | [15] | [16]
active: [9] 51% | [13] 23.6%

CCn1c(NCc2c[nH]c3ccccc23)nc2ccccc21
active: [5] 89% | [13] 32.7%
inactive: [1] | [2] | [3] | [4] | [6] | [7] | [8] | [9] | [10] | [11] | [12] | [14] | [15] | [16]

Clc1cccc(COn2c(-c3ccc(Cl)cc3Cl)nc3ncccc32)c1
active: [5] 83% | [6] 45% | [13] 41.3%
inactive: [1] | [2] | [3] | [4] | [7] | [8] | [9] | [10] | [11] | [12] | [14] | [15] | [16]

Clc1ccc(CN2C3=NCCN3c3ccccc32)cc1Cl
inactive: [1] | [2] | [3] | [4] | [5] | [7] | [8] | [9] | [10] | [11] | [12] | [14] | [15] | [16]
active: [6] 65% | [13] 20.3%

COc1ccc(-n2c3c(cc(C(=O)NCc4ccco4)c2=O)C(=O)CC(C)(C)C3)cc1
active: [5] 53%
inactive: [1] | [2] | [3] | [4] | [6] | [7] | [8] | [9] | [10] | [11] | [12] | [13] | [14] | [15] | [16]

CCCCc1nc(SCCOC)c2c(=O)n(C)c(=O)n(C)c2n1
active: [5] 88% | [13] 12.3%
inactive: [1] | [2] | [3] | [4] | [6] | [7] | [8] | [9] | [10] | [11] | [12] | [14] | [15] | [16]

CCCc1nc(SC2CCCC2)c2c(=O)n(C)c(=O)n(C)c2n1
active: [13] 39.1%
inactive: [1] | [2] | [3] | [4] | [5] | [6] | [7] | [8] | [9] | [10] | [11] | [12] | [14] | [15] | [16]

Cc1ccc2c(c1)N(C(=O)CCC(=O)Nc1ccccc1Cl)CC(C)O2 (stereo unspecified)
active: [5] 73%
inactive: [1] | [2] | [3] | [4] | [6] | [7] | [8] | [9] | [10] | [11] | [12] | [13] | [14] | [15] | [16]

CCOc1ccccc1N(CC)C(=O)c1nn(C)c2c1CSc1ccccc1-2
active: [5] 95% | [6] 40% | [13] 18.7%
inactive: [1] | [2] | [3] | [4] | [7] | [8] | [9] | [10] | [11] | [12] | [14] | [15] | [16]

CC1CCCCN1CCCNC(=O)c1nn(C)c2c1CSc1ccccc1-2 (stereo unspecified)
inactive: [1] | [2] | [3] | [4] | [6] | [7] | [8] | [9] | [10] | [11] | [12] | [13] | [14] | [15] | [16]
active: [5] 94%

CCCCNCc1cc(Cl)c(OCCC)c(OCC)c1
active: [5] 86%
inactive: [1] | [2] | [3] | [4] | [6] | [7] | [8] | [9] | [10] | [11] | [12] | [13] | [14] | [15] | [16]

CC(NCCC(Cc1ccccc1)c1ccco1)c1ccccc1 (stereo unspecified)
active: [5] 97% | [9] 39% | [13] 28.4%
inactive: [1] | [2] | [3] | [4] | [6] | [7] | [8] | [10] | [11] | [12] | [14] | [15] | [16]

CCc1ccc(/C=C2/SC(=S)N(CCCC(=O)Nc3ccccc3C(=O)O)C2=O)cc1
inactive: [1] | [2] | [3] | [4] | [6] | [7] | [8] | [9] | [10] | [11] | [12] | [14] | [15] | [16]
active: [5] 93% | [13] 21.2%

COc1cccc(/C=C2\SC(=S)N(NS(=O)(=O)c3ccc(C)cc3)C2=O)c1OC
active: [5] 95% | [13] 4.07%
inactive: [1] | [2] | [3] | [4] | [6] | [7] | [8] | [9] | [10] | [11] | [12] | [14] | [15] | [16]

O=C(COc1ccc(F)cc1)c1c(O)cc(O)cc1O
inactive: [1] | [2] | [3] | [4] | [6] | [7] | [8] | [9] | [10] | [11] | [12] | [14] | [15] | [16]
active: [5] 84% | [13] 36.3%
